# High-throughput results (PubChem BioAssay)
# Compounds with a hit are over-represented: about 3.6% of the library has one in this group of screens.
# D1 antagonist = antagonists of human D1 dopamine receptor; HEK293 TREx D1 cells, calcium flux, dopamine EC80; stronger effect = lower value; activity change, negative = inhibition, % at 10 µM; 360,000 tested, 3.2% active; AID 504652; in the data active = activity change below about -30%
# Target sequence (P21728 whole entry, looked up): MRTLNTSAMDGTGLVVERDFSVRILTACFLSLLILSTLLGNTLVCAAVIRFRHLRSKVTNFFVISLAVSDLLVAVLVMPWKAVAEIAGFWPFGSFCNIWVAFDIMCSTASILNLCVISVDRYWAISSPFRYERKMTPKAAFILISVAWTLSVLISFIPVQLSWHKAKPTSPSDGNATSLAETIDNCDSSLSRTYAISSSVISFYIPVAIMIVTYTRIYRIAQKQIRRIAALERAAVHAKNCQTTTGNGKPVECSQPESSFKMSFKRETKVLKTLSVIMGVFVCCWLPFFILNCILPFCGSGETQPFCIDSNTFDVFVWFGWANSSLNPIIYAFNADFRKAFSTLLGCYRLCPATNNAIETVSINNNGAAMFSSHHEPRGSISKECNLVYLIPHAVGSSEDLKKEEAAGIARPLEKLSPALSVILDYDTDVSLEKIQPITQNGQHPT
#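 Compound effects on dopamine-evoked calcium signalling were measured in tetracycline-induced HEK293 Trex D1 cells. Dopamine at EC80 followed a 180 s compound pre-read, and fluorescence was tracked kinetically for 180 s more.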
# LDHA block = inhibitors of human lactate dehydrogenase A. purified LDHA, NADH/diaphorase-resazurin fluorescence; stronger effect = lower value. activity change, % (values are at about 110 or 230 µM). 480,000 tested, 0.15% active. AID 1347041; in the data active = activity change below about -30%
#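 Human LDH5 (2 nM) was incubated with 0.06 mM NADH and 0.2 mM pyruvate for 5 min at room temperature in Tris pH 7.4. Remaining NADH was coupled through diaphorase/resazurin, and resorufin fluorescence was read at 0 and 20 min.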
# D1 PAM = potentiators of human D1 dopamine receptor. P21728. potentiation, % at 10 µM. 360,000 tested, 0.036% active. AID 504651. HEK293 TREx D1 cells, calcium flux, dopamine EC20 potentiation; in the data active = potentiation above about 30%
# D1 agonist = human D1 receptor agonism | P21728 | HEK293 T-REx D1 cells, calcium flux, agonist mode | activation, % at 2 µM | 360,000 tested, 1% active | AID 504660
#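 Agonism was scored from calcium flux recorded over 180 s (1 read/s) after pintool compound addition, following a 10-cycle baseline. Cells were inducible force-coupled HEK293 TREx D1, plated overnight at 30 C and loaded with no-wash calcium dye.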
# TRHR PAM = TRH receptor (human) allosteric enhancement | TRHR cells, fluo-8 calcium fluorescence, EC20 TRH enhancement | enhancement, % at 2 µM | 360,000 tested, 0.66% active; in the data active = enhancement above about 30%
#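 Enhancer read-out: after compound pinning and an initial kinetic agonist-mode read, an EC20 of TRH (10 nM final) was injected and fluo-8 calcium signal (Ex 480/Em 530) followed at 1 s/cycle for 100 cycles in TRHR-expressing cells.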
# TRHR ag = activates the human TRH receptor. P34981. TRHR cells, calcium flux fluo-8, FDSS agonist mode. activation, % at 2 µM. 360,000 tested, 0.18% active. AID 493084
#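 TRHR-expressing cells, plated overnight in medium with 10% serum, were loaded with fluo-8 calcium dye at room temperature. After a 10 s baseline, library compound was pin-added and calcium release was recorded kinetically (ex 480/em 530) as agonist response.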
# A number is an active result; . = inactive; / = no result given; ! = not confirmed by another sample. Cut-off read from the data, not from the text of the source, unless noted: active = activation above about 30%; inactive = the rest.
SMILES,D1 antagonist,LDHA block,D1 PAM,D1 agonist,TRHR PAM,TRHR ag
COCCn1c(CCC(=O)Nc2ccc(F)c(F)c2)nc2c1c(=O)[nH]c(=O)n2CC(C)C,/,.,/,/,/,/
O=C1CCN(S(=O)(=O)c2ccc(Cl)cc2)N1,.,.,.,.,.,.
Cc1ccc(S(=O)(=O)Nc2ccc3c(c2)OCCO3)cc1,.,.,.,.,.,.
COCCn1c(C)cc(C(=O)Cn2cnc3scc(-c4ccc(C)s4)c3c2=O)c1C,/,.,/,/,/,/
COc1cc(/C=C2\C(=N)N3N=C(S(C)(=O)=O)SC3=NC2=O)ccc1OC(=O)c1cccs1,.,.,.,.,.,.
Cc1cccc(Cn2nnc3c(=O)[nH]c(C4CCN(C(=O)c5ccccc5)CC4)nc32)c1,/,.,/,/,/,/
O=C(Cc1n[nH]c(=O)c2ccccc12)NCC1(N2CCCCC2)CCCCC1,/,.,/,/,/,/
CCc1ccc2[nH]c(=O)c(C(c3nnnn3Cc3ccc(OC)cc3)N3CCOCC3)cc2c1 (stereo not given),-44,.,.,.,.,.
Cc1ccc(C(=O)C(C)C(=O)c2ccc(C)cc2)cc1,/,.,/,/,/,/
O=C1C(Cl)=C(Nc2ccc(F)cc2)C(=O)N1CCc1ccccc1,-35,.,.,.,.,.
Cc1ccc(-c2nc(CC(=O)NCc3ccccc3F)cs2)o1,/,.,/,/,/,/
Cc1cccc(C)c1NC(=O)c1ccc2c(c1)N(Cc1cccc(Cl)c1)C(=O)c1ccccc1S2=O (stereo not given),.,.,.,.,33,.
CCCc1ccc(C(=O)N(CC#N)C2CC2)cc1,/,.,/,/,/,/
CCN(C(=O)Cn1nc(Cc2cccnc2)c2ccccc2c1=O)c1ccc(OC)cc1,/,.,/,/,/,/
CCOc1ccc(C(C)C)cc1S(=O)(=O)N1CCOCC1,.,.,.,.,.,.
C[C@@H](C(=O)Nc1ccc2ccccc2c1)[C@H]1C[C@]1(C)[C@H](NC(=O)c1cnccn1)c1ccccc1,.,.,.,.,.,.
CCOc1ccccc1N1CCN(C(=O)Nc2cccc(Cl)c2)CC1,.,.,.,.,.,.
CC(Nc1ccc(N2CCCC2=O)c(Cl)c1)c1nc(C(C)(C)C)no1 (stereo not given),/,.,/,/,/,/
Cc1cc(C(=O)N2CCN(S(=O)(=O)c3ccc(F)cc3)CC2)c(C)n1Cc1ccco1,/,.,/,/,/,/
CCOc1ccc(C(C)=O)cc1COC(=O)c1cc(Cl)c(OC)c(OC)c1,/,.,/,/,/,/
CCCCc1cc(=O)oc2cc(C)cc(OC(C)C(=O)NCCCO)c12 (stereo not given),/,.,/,/,/,/
c1ccc2c(C[C@@H]3CNCCN3CC3CCCCC3)cccc2c1,.,.,.,116,.,.
CC(C)CCN(C(=O)Cc1ccccc1F)c1c(N)n(Cc2ccccc2)c(=O)[nH]c1=O,-55,.,.,.,.,.
Cc1ccc(C(C)C)c(OCCCNCc2cccnc2)c1,.,.,.,.,.,.
CCOC(=O)CN(C(=O)CSc1nnc(-c2cccc(OC)c2)o1)c1ccc(F)cc1,.,.,.,56.1,.,.
SMILES,D1 antagonist,LDHA block,D1 PAM,D1 agonist,TRHR PAM,TRHR ag
COc1cccc(C2Nc3ccccc3NC3=C2C(=O)CC(C)(C)C3)c1OC (stereo not given),.,.,.,.,34.7,.
CCOc1ccc2c(C)c(CC(=O)O)c(=O)oc2c1,/,.,/,/,/,/
CCOC(=O)c1cc(Cc2ccccc2)sc1NC(=O)c1c(C)noc1C,/,.,/,/,/,/
O=C(Nc1ccc(OCc2ccccc2)cc1)C1CCN(S(=O)(=O)Cc2cccc(Cl)c2)CC1,/,.,/,/,/,/
O=C(C1=C(O)C(=O)N(CC2CCCO2)C1c1cccnc1)c1ccco1 (stereo not given),-30,.,.,.,.,.
COc1ccc(NS(=O)(=O)c2ccc3c(c2)CCCN3C(=O)C2CCC2)cc1OC,-42,.,.,.,.,.
COc1ccc(CCN(C)Cc2cccc3ccccc23)cc1OC,.,.,.,.,.,.
CS(=O)(=O)Cc1ccc(C(=O)NCc2ccc(F)cc2)cc1,/,.,/,/,/,/
CCOC(=O)C(NC(=O)Nc1ccc(F)cc1F)(Oc1ccc(F)cc1)C(F)(F)F (stereo not given),-85,.,.,.,.,.
COc1cc(F)ccc1CN1CCC(C(=O)Nc2ccc(Oc3ccccc3)nc2)CC1,.,.,.,47,.,.
Cc1cccn2c(=O)c(C=Nc3ccc(Cl)cc3)c(NCCO)nc12,.,.,.,.,.,.
C=CCNC(=O)c1onc(CSc2ccc(F)c(F)c2)c1C(=O)O,.,.,.,31,.,.
CCn1nc(C(=O)OCCOc2ccccc2Cl)c2ccccc2c1=O,/,.,/,/,/,/
Cc1ccc(NC(=O)COc2cccc(/C=C3\SC(=S)N(CCC(=O)O)C3=O)c2)cc1Cl,.,-36,.,.,.,.
Cc1ccc(C(C)NC(=S)NCc2ccc(F)cc2)c(C)c1 (stereo not given),.,.,.,51.4,.,.
Cc1ccc(Nc2cc(C)nc3nc(-c4ccco4)nn23)c(Cl)c1,/,.,/,/,/,/
Cc1ccc(C)c(NC(=O)CCCN2C(=O)C(c3ccccc3)Oc3cccnc32)c1 (stereo not given),.,.,.,.,53,.
O=C1C2CCCN2C(=O)N1CCCN1CCN(c2ccc([N+](=O)[O-])cc2)CC1 (stereo not given),.,.,.,.,.,.
COc1cccc(-c2ccc(C#N)c(SCC(=O)Nc3ccc(C(C)=O)cc3)n2)c1,/,.,/,/,/,/
Nc1nccnc1C(=O)NCC1CCC1,/,.,/,/,/,/
CC(C)Oc1ccc(CC(=O)NNC(=S)Nc2ccccc2)cc1,.,.,.,.,.,.
NC(=O)COc1cccc2cccnc12,-78.9,.,.,.,.,.
CNc1c(NS(=O)(=O)c2ccc(Cl)s2)c(=O)oc2ccccc12,.,.,.,.,.,.
O=c1c2ccccc2[nH]c(=S)n1CCCN1CCN(c2ccccc2F)CC1,-75,.,.,.,.,.
Cc1[nH]c2ccccc2c1-c1nc2ccccc2[nH]1,-77,.,.,.,.,.
SMILES,D1 antagonist,LDHA block,D1 PAM,D1 agonist,TRHR PAM,TRHR ag
COc1cc(/C=C2\SC(=S)N(N3CCOCC3)C2=O)ccc1O,.,.,.,30,.,.
CN(C)CCN(C)Cc1ccccc1Sc1cccc2ccccc12,-36.3,.,.,51.2,.,.
CCOc1ccc(NS(=O)(=O)c2ccc(C(=O)N3CCCCCC3)cc2)cc1,.,.,.,59,.,.
Cc1ccc(C)c(NC(=O)CSc2nnc(-c3ccco3)o2)c1,.,.,.,.,32.2,.
Cc1cc2c(s1)Nc1ccccc1N=C2N1CCN(C)CC1,-89,.,/,/,.,.
O=S(=O)(c1ccc(N2CCC(c3ccc(Cl)cc3)=N2)cc1)N(CCO)CCO,.,.,.,121,.,.
Cc1ccc(NS(=O)(=O)c2ccc(C(=O)N3CCCCCCC3)cc2)cc1,.,.,.,.,.,.
Nc1nc(SCc2nc(-c3cccc(C(F)(F)F)c3)no2)n[nH]1,/,.,/,/,/,/
C=CCc1ccccc1OCCNCc1ccccc1,-50.3,.,.,.,.,.
